Assay results from ChEMBL document CHEMBL4513216, “Probing the Open Global Health Chemical Diversity Library for Multistage-Active Starting Points for Next-Generation Antimalarials” (ACS Infect Dis, 2020).
The whole screen tested about 69,000 compounds, of which about 8,600 (12%) showed an effect of 50% or more. The entries come from a sample that favours strong results as a whole.

system: Plasmodium berghei; assay: Screen against P. berghei liver stage (PbLuc), transformed with Luciferase, at 10uM; format: functional, HepG2; conditions: tested at 10 uM

SMILES | INHIBITION
O=C(CCCc1ccccc1)Nc1cnc(N2CCOCC2)nc1 | -33.3%
Cn1cc(CN2CCC[C@]3(C(=O)O)CN(c4ncccn4)C[C@@H]3C2)cn1 | -44.2%
CSc1nnc(CC2CCN(C(=O)Cc3ccncc3)CC2)n1C | 64.7%
CN1CCCC[C@@H]2[C@H]1[C@@H](c1ccccc1)CCN2C(=O)c1ccccc1 | 59.7%
Cc1csc(CNC(=O)CCCc2cccs2)n1 | 3.48%
CN(C)c1ncc(NS(=O)(=O)c2ccc(OC(F)(F)F)cc2)cn1 | 51.6%
Cn1cc(CN2CCCC(n3c(=O)oc4ccccc43)C2)cn1 (stereo not given) | 2.14%
CC(=O)c1ccc(N2CCCC(CO)(CCc3ccccc3)C2)nc1 (stereo not given) | 43.7%
N#Cc1ccccc1C(=O)N1C[C@@H]2CC[C@H]1CN(Cc1ccccc1)C2 | 27.6%
CN(C)C(=O)N1CCN(c2ccc3ccc(C(=O)NC4CC4)cn23)CC1 | -14.7%
Cc1nsc(C(=O)NCCc2ccc(F)cc2)n1 | -10.6%
N#Cc1ccc(CNC(=O)NCCNC(=O)C2CCCC2)c(F)c1 | 52.8%
COCc1ccc(C(=O)N2CCCN(Cc3cscn3)CC2)cc1 | 27.4%
O=C(NC1CCN(c2ncccn2)CC1)c1sccc1C1CC1 | 39.7%
Cc1nn(C)c2c(NCCn3cccn3)ncnc12 | -37.2%
COc1cccc2c1OCC(CNc1cc(N)nc(SC)n1)C2 (stereo not given) | 1.94%
CN1CCN(Cc2ccccc2CNC(=O)c2ccc(Br)cc2F)CC1 | 30.8%
CN(C)S(=O)(=O)N1C[C@@H](OCc2ccccn2)[C@H]2OCCC[C@H]21 | 56.1%
CC(C)Nc1ncnc2c1CCNCC2 | 43.8%
Cc1cc(N2CCCC2c2nccnc2C)ncn1 (stereo not given) | 26.8%
Cn1cc(C[C@H]2[C@H](N3CCOCC3)CCN2C2CCOCC2)cn1 | 0.804%
CCC(C(=O)N1CCN(S(=O)(=O)N2CCCC2)CC1)n1cccn1 (stereo not given) | 13%

SMILES | INHIBITION
CCn1cnnc1CNC(=O)N1CCN(C(C)C)CC1 | 21.5%
COCCC1(CO)CCCN(C(=O)c2cccnc2O)C1 (stereo not given) | 56.3%
Cn1cc(CNCC2(O)CCCN(Cc3ccc(F)c(F)c3)C2=O)cn1 (stereo not given) | -34%
CCC1CCCCN1C(=O)Cn1nc(-c2cc(C)oc2C)cc(N)c1=O (stereo not given) | 37.5%
Cc1ccoc1C(=O)N1CCc2ncnc(-c3cnn(C)c3)c2CC1 | -49.8%
CCCc1nnc2sc(C3CCN(C4CCN(C)CC4)CC3)nn12 | 44.8%
COc1ccc(CNCC2CN(C3CC3)CCO2)cc1C (stereo not given) | 10.2%
Cn1cc(CN2CCCC(O)C2)c(-c2ccccc2F)n1 (stereo not given) | 3.13%
COCc1ccc(C(=O)NCCCNc2ccc(C(F)(F)F)cn2)cc1 | 24.15%
O=C(COc1cccc(F)c1)N1C[C@@H](O)[C@H](N2CCCC2)C1 | 53.5%
Cc1cccc(N2CC3(CCN(C(=O)NC(C)C)C3)CC2=O)c1 (stereo not given) | 14.6%
CCc1nnc(CN2CCC(C3CCCCCN3C(=O)C3CC3)CC2)o1 (stereo not given) | 62.8%
Cc1cnc(N2CCc3c(CN(C)Cc4ccco4)cncc3C2)nc1 | 66.8%
Cc1cn2cc(-c3nc4c([nH]3)CCCNC4=O)nc2s1 | -54.3%
COc1cccc2c3c(c(=O)n(C)c12)CCC(C)(C)O3 | 12.3%
CC(=O)NCCCNC(=O)N1CCN(c2cc(F)ccc2F)CC1 | -15%
Cc1cc(C(F)(F)F)nc(CNc2nc(C)nc3c2cnn3C)n1 | 19.4%
COc1ccc(CNCC2(COc3cccnc3)C[C@@H](O)[C@@H](O)C2)cc1 (stereo not given in full) | 25.3%
CC(C)N(C)S(=O)(=O)c1ccc2c(c1)CCN(C(=O)c1ccccn1)C2 | -12.1%
CCc1nnc2n1CCN(C(=O)c1ccc3c(c1)[nH]c(=O)n3C)C2 | 8.38%
COC(=O)N1CCCN(Cn2nc(C)c(Br)c2C)CC1 | 13%
Cc1ccc2c(n1)N(CCn1cccn1)CCN(C1CCOCC1)C2 | -77.4%

SMILES | INHIBITION
CCN(C(=O)c1cccc2c1OCO2)c1ccccc1 | 55.9%
CCc1noc(CN2CCN(c3nccs3)CC2)n1 | 19.5%
CC(C)(NCC(=O)NCC1CC1)c1ccc2c(c1)OCCO2 | -36.3%
COCC(=O)NCCC(=O)N1CCN(S(=O)(=O)c2cccc(Br)c2)CC1 | 63.8%
CSCCC(=O)N1C[C@@H](C)[C@](O)(C(C)C)C1 | 22.5%
CC(=O)N1CCC(c2[nH]ncc2S(C)(=O)=O)CC1 | 4.41%
O=C(O)[C@@H]1CCCN1c1nccc(Nc2ccccc2)n1 | 0.618%
Cc1noc(C(C)N2CCN(c3ncnc4ccccc34)CC2)n1 (stereo not given) | 51.3%
Cc1ccc(S(=O)(=O)N2C[C@H]3C[C@H](NC(=O)c4ccnn4C)[C@H]3C2)cc1 | 77.9%
COC(=O)CCN(C)Cc1cc(Br)cs1 | 60.2%
Cc1cc(C2CCC2)nc(N2CCC3(CCCNC3=O)C2)n1 (stereo not given) | 42.5%
COc1cc(OC)c2nc(NCCN3CCNC3=O)cc(C)c2c1 | 7.92%
CCO[C@H]1CN(CC2CCOCC2)[C@@H]2CCCO[C@H]12 | 38.5%
CO[C@@H]1CCN(c2ncc(F)cn2)[C@@H]2CN(CC3CC3)C[C@@H]21 | 60.3%
Cc1cc(C(=O)N2CC[C@@H]3CO[C@@H](CN4CCCC4)[C@@H]3C2)no1 | 23.3%
OCc1cc2ccccc2nc1NC1CC=CC1 | 62.8%
Cc1cc(O)n2nc(C3CCN(C(=O)c4ccccn4)CC3)cc2n1 | 7.55%
COc1cccnc1NC(=O)COc1ccc(F)cc1F | 33.5%
CCN(C(=O)c1nc2c(s1)CCCN2C(C)=O)C(C)C | 5.68%
Cc1cc(C)c(CN2CCCC23Cc2ccccc2CNC3=O)c(C)c1 (stereo not given) | 68.9%
O=C1Nc2ccccc2CC12CCCN2Cc1cccnc1 (stereo not given) | -2.28%
CCc1cnc(N2CCc3ncnc(N4CCN(C)CC4)c3CC2)nc1 | 36.2%

SMILES | INHIBITION
CCCC1COCCN1Cc1ccc(C(=O)O)cc1 (stereo not given) | 19.8%
CC(C)CN1CCS(=O)(=O)[C@@H]2CCN(S(=O)(=O)CC(C)C)CC[C@@H]21 | 2.41%
CC(C)c1nn(C)c(N(C)C)c1CNCc1ccc(N(C)C)nc1 | 13.5%
COCCN1C[C@@H]2CN(c3ncc(F)cn3)C[C@@H]2C1=O | 53.4%
N#Cc1ccc(CN2CCCN(CCCn3cncn3)CC2)cc1 | 56.5%
CN(Cc1nc2ccccc2o1)C1CCCN(c2cccnn2)C1 (stereo not given) | 28.8%
O=C(NCCc1ccccc1)NCC(O)c1cccc(F)c1 (stereo not given) | -27%
CN(Cc1ccco1)Cc1cnc2n1CCN(c1ncccn1)CC2 | 2.4%
Cc1nc(C(=O)N2CCCC(c3cccc(-n4ccnc4)n3)C2)co1 (stereo not given) | 29.6%
CN(C)c1ccc(C(=O)N2CCC(c3n[nH]c(C4CC4)n3)CC2)cc1 | 2.97%
COCCN1CCCC(C)(c2cc(O)[nH]n2)C1 (stereo not given) | -3.02%
Cn1nc(Cn2cccn2)c2c1CN(Cc1ccoc1)C2 | 20.1%
CC(C)C(CCO)NC(=O)Nc1ccc(-c2csnn2)cc1 (stereo not given) | -6.39%
CCc1cnccc1C(=O)NC1CCN(Cc2ccccc2F)CC1 | 23.1%
COc1ccc(CN2CC3(CCNCC3)CCC2=O)c(F)c1F | 22.9%
O=C(NCCS(=O)(=O)N1CCc2ccccc21)c1c(O)cc(F)cc1F | 42%
Cc1noc(C)c1CN(C)Cc1csc(-c2ccc(F)cc2)n1 | 77.4%
CCc1cc(NCc2cccnc2N2CCCCC2)n2ncnc2n1 | 36.2%
CNC(=O)[C@@]12CCC3(CCN(C(=O)C(C)C)CC3)[C@@H]1CN(S(C)(=O)=O)C2 | 26.3%
c1cnc(N2CC3(CCN(Cc4ccncc4)C3)C2)nc1 | 11.3%
Fc1ccc(N2CCOC(Cc3cccnc3)C2)cc1 (stereo not given) | 7.52%
CC(=O)N1CCCc2ccc(S(=O)(=O)N3CCCCC3C)cc21 (stereo not given) | 54.4%

SMILES | INHIBITION
CCN1CCC2(COCc3cnc(NCC4CC4)nc32)C1 (stereo not given) | 13.5%
Cc1csc(N2CCN(CC(=O)Nc3nncs3)CC2C)n1 (stereo not given) | 40.9%
Cc1cc(C(=O)N2CCCCC2c2nc(C)cs2)[nH]n1 (stereo not given) | 35.7%
N#Cc1ccccc1OCCN1CCCCC1C(=O)N1CCOCC1 (stereo not given) | 47.1%
Cc1ccc(C(CNC(=O)NCc2ccccn2)N2CCOCC2)o1 (stereo not given) | 11.783%
COc1ccc(C2SCC(=O)Nc3ccsc32)cc1 (stereo not given) | 67.9%
Cc1cc(N(C)C)nc(C2(C)CCCN2C(=O)c2ccccc2)n1 (stereo not given) | 15.9%
Cc1cc(N2CCN(Cc3ccnn3C)CC2)cc(C2CCCN2)n1 (stereo not given) | 37.45%
O=C(CN1CCCCC1)Nc1cc(C(F)(F)F)ccc1-n1cccc1 | 9%
Cc1ccc(N2C[C@H]3CCC[C@@]3(COc3cccnc3)C2)nn1 | -44.2%
Cc1cc(Nc2cnccn2)nc(C2CCCN(CCO)C2)n1 (stereo not given) | 1.62%
CCN(Cc1ccncc1)CC1(O)CCN(C(=O)c2cccc(C)c2)C1 (stereo not given) | -9.32%
Cc1ccc(-c2cc(CNc3ncnc4c3CCNCC4)no2)cc1 | 93.1%
Cc1cc2n(n1)CC(CNCc1ccc(Oc3ccccc3)nc1)CN2 (stereo not given) | 21.55%
CCOCC1c2c(cnn2CC2CC2)CCN1Cc1nccs1 (stereo not given) | 30.3%
COC(=O)c1cnc(C(=O)N(c2ccc(OC)c(F)c2)C(C)C)cn1 | -54.5%
CC(C)c1noc(CN(Cc2cccnc2)C2CN3CCC2CC3)n1 (stereo not given) | 77.5%
CNc1cc(C)nc(N2C[C@@H](C(=O)O)[C@H](C3CC3)C2)n1 | 38.6%
Clc1cccc(-n2cnnn2)c1N1CCCC1 | 11%
NC(=O)C1CCN(CCc2ccc(NC(=O)C3CC3)cc2)CC1 | 45.05%
Cn1cc(C(=O)N[C@@H]2CN(Cc3ccoc3)[C@@H]3CCCO[C@@H]32)cn1 | 35.8%
CCCc1nnsc1C(=O)N1CCN(CC(O)c2ccco2)CC1 (stereo not given) | 7.85%
